High-throughput results (PubChem)
TDP1 block = TDP1 (human) enzyme inhibition. recombinant TDP1, AlphaScreen DNA substrate cleavage. Potency, µM (top dose mostly 130 µM), inactives show top-dose activity change, negative = inhibition, most hits filed as inhibitors. 350,000 tested, 0.28% active. AID 485290; also: potency is read from the fitted curve at half-maximal effect; % is scaled to controls: 0 for no effect and ±100 for the full control effect; nearly all actives have a fitted effect of over 40% in size
Target sequence (Q9NUW8 whole entry, looked up): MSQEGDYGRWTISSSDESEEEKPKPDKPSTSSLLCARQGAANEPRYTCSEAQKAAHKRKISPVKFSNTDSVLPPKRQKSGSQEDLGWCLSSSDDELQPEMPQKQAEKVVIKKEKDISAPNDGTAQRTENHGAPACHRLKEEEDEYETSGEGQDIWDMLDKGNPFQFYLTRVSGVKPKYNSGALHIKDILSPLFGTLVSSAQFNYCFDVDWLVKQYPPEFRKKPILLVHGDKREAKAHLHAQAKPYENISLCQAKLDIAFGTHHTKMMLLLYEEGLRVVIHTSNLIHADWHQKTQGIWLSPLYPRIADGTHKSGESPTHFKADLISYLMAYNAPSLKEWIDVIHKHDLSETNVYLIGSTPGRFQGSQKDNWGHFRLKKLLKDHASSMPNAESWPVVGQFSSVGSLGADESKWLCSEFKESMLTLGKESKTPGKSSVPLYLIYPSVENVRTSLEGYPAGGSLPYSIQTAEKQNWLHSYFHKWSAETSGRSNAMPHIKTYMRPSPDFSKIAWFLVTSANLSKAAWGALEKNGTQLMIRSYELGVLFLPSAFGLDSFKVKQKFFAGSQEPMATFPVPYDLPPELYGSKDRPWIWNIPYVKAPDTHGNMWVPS
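Compounds were preincubated with Tdp1 (1 nM final) for 15 min at room temperature before substrate (15 nM final) started a 5 min reaction; beads (10 ug/ml final) were then added for 10 min before AlphaScreen detection.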
DT40 TDP1 CPT = DT40-hTDP1 cell growth loss with CPT. 420,000 tested, 12% active. Potency, µM (top dose mostly 46.2 µM), without a hit: at the top dose activity change, negative = growth inhibition, actives largely listed as inhibitors. chicken DT40 Tdp1-/-;hTDP1 cells + 20 nM CPT, ATP luminescence, 48 h; also: potency is read from the fitted curve at half-maximal effect; % is scaled to controls: 0 for no effect and ±100 for the full control effect; nearly all actives have a fitted effect of over 55% in size
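Cell growth measured by CellTiter-Glo luminescence after a minimum 48 h, 37 C compound exposure with 20 nM CPT in Tdp1-knockout DT40 cells stably expressing hTDP1, seeded 400/well; qHTS titration format.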
TDP1 cell noCPT = qHTS for Inhibitors of human tyrosyl-DNA phosphodiesterase 1 (TDP1): qHTS in cells in absence of CPT. AID 686978, 2013. DT40 Tdp1-/- hTDP1 cells, no CPT, ATP luminescence, 48 h. 420,000 tested, 15% active. Potency, µM (top dose mostly 46.2 µM), for the others: top-dose activity change, negative = growth inhibition, most hits filed as inhibitors; also: potency is read from the fitted curve at half-maximal effect; % is scaled to controls: 0 for no effect and ±100 for the full control effect; nearly all actives have a fitted effect of over 55% in size
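Cells were dispensed at 400 per well, compounds added by pin tool, plates incubated ≥48 hr at 37 °C, then CellTiter-Glo added for 30 min at room temperature before luminescence reading. Line: DT40 Tdp1-/- complemented with hTDP1; camptothecin omitted.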
IL1B secr inh = inhibitors of inflammasome signaling (IL-1 beta secretion) | THP-1 LPS/ATP IL-1B secretion, AlphaLISA, 16 h; active compounds read low | activity change, % at 57.5 µM | 360,000 tested, 4.7% active | AID 743279; in the data active = activity change below about -50%; inconclusive = mostly about -30% to -49%; also: % is scaled to controls: 0 for no effect and ±100 for the full control effect
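THP-1 cells pretreated 1 hr with compounds (up to 57.5 uM final), then stimulated with LPS (250 ng/mL final) plus ATP (1.25 mM final); secreted IL-1B measured by AlphaLISA after 16 hr, decreased signal indicating inhibition.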
HepG2 viability = kills HepG2 cells in TGF-b inhibitor counter-screen; HepG2 CAGA-GFP viability, ATP luminescence, 18 h; Potency, µM (series often up to 46.1 µM), for inactives: at the highest dose activity change, negative = cytotoxicity, actives largely listed as cytotoxic; 410,000 tested, 0.76% active; AID 588856; also: potency is read from the fitted curve at half-maximal effect
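HepG2 CAGA-GFP cells (1000/well, DMEM with 1% FBS) received compound, then TGF-beta at 500 pg/mL final, and were incubated 18 hours at 37 degrees C. Viability was read by CellTiter-Glo luminescence. Media-only wells were set as complete cell-killing and DMSO as no toxicity.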
TGFb inhibitor = TGF-b pathway inhibition. HepG2 CAGA-GFP TGF-b/SMAD3 reporter, GFP fluorescence, 18 h; TGF-beta stimulated, 500 pg/mL final. Potency, µM (series often up to 46.1 µM), for inactives: at the top dose activity, negative = inhibition, actives largely listed as inhibitors. 410,000 tested, 1.2% active; also: potency is read from the fitted curve at half-maximal effect; % is scaled to controls: 0 for no effect and ±100 for the full control effect; nearly all actives have a fitted effect of over 65% in size
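Inhibition of TGF-beta-driven CAGA-GFP reporter expression in HEPG2 cells is measured by cellular GFP fluorescence after 18 h stimulation with 500 pg/mL recombinant TGF-beta in 1% FBS medium at 37 degrees C.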
The depositor's hits bear a star; ? = inconclusive; nt = not tested or not shown. Compounds with a hit are over-represented: about 18% of the library has one in this group of screens. Unless noted, calls follow the shape of the dose curve; as a rule, active = well fitted curve in the direction sought with a large enough effect; inconclusive = small, poorly fitted or top-dose-only effect, or another doubt; inactive = no such curve, though single readings can be large; an effect the other way counts as inactive or inconclusive.

SMILES	TDP1 block	DT40 TDP1 CPT	TDP1 cell noCPT	IL1B secr inh	HepG2 viability	TGFb inhibitor
N#C/C(=C\c1cccs1)C(=O)c1ccccc1Cl	6%	29µM*	16µM*	-98*	-82%	?
Cc1cc(Cl)ccc1NC(=O)c1cc(S(=O)(=O)N2CCOCC2)cn1C	-3%	?	?	nt	1%	1%
O=C(Cn1cc(C(=O)c2ccco2)c2ccccc21)Nc1ccccc1	1%	10µM*	12µM*	-11	3%	-14%
COc1ccc(CNC(=O)c2cccc(S(=O)(=O)N3CCCCC3)c2)cc1OC	-5%	13µM*	?	-14	-39%	?
Nc1nc(=O)n(C2OC(CO)C(O)C2O)cc1F (configuration not stated)	nt	0.033µM*	0.0058µM*	86	9%	18%
CN(C)c1ccc(CN2CCC(C(=O)NC(c3ccc(F)cc3)c3ccc4ccccc4n3)CC2)cc1 (configuration not stated)	nt	?	23µM*	-54*	-84%	?
COc1ccccc1CCNC(=O)C(=O)NCC1OCCN1S(=O)(=O)c1ccc([N+](=O)[O-])cc1 (configuration not stated)	4%	?	?	-11	-13%	-23%
Cc1ccc(NS(=O)(=O)c2ccc3c(c2)CCC(=O)N3)cc1F	1%	nt	nt	nt	nt	nt
O=C(c1nc2ccccn2c1CN1CCC(Cc2ccccc2)CC1)N1CCCC1	3%	?	23µM*	-6	-15%	-4%
COC1OC(COC(=O)c2ccccc2)C(OC(=O)c2ccccc2)C1OC(=O)c1ccccc1 (configuration not stated)	nt	?	?	-16	-5%	-11%
Cc1ccc(NC(=O)C2CCN(c3nc(C)cc(C)n3)CC2)cc1	0%	?	?	8	0%	-2%
O=C(C(O)c1ccccc1)N1CCN(S(=O)(=O)c2ccc(F)c(F)c2)CC1 (configuration not stated)	nt	2%	1%	-9	nt	nt
Cc1cccc(C)c1NC(=O)C(c1ccccc1F)n1c(=O)c(-c2cc3ccccc3[nH]2)nc2ccccc21 (configuration not stated)	nt	?	?	13	nt	nt
O=C(c1cccc(F)c1)N1CCC(N2CCOCC2)CC1	-12%	5.8µM*	-10%	14	2%	0%
O=c1c2ccccc2nc2c3ccccc3c(NCCO)nn12	4%	13µM*	?	0	2%	6%
CC1CCCCN1c1ncnc2ccccc12 (configuration not stated)	2%	23µM*	10µM*	-25	-14%	-29%
CCOc1ccc(S(=O)(=O)NCCC(=O)OCC(=O)Nc2cc(C)on2)cc1	2%	-6%	11%	-8	-1%	-6%
Cc1ccc(CCN2CC(C(=O)NCCCN3CCCCC3)CC2=O)cc1 (configuration not stated)	2%	2%	13%	-1	-14%	-12%
COc1cc(O)c(C(=O)c2ccccc2)cc1O	4%	4.1µM*	4.6µM*	nt	nt	nt
COc1ccc2c(c1)c(C(=O)N/N=C/c1ccccc1Cl)c(C)n2C	nt	21µM*	8.2µM*	-19	-47%	14%
CC(=O)Nc1cccc(C(=O)OC(C)C(=O)NCc2ccc3c(c2)OCO3)c1 (configuration not stated)	1%	-3%	-1%	22	-21%	0%
C=CCn1c(=O)c(C(=O)Nc2cc(C)ccn2)c(O)c2ccccc21	nt	29µM*	26µM*	0	-35%	-5%
